Source: PubChem (National Center for Advancing Translational Sciences (NCATS))
Tb PFK inh-1: blocks T. brucei phosphofructokinase; O15648; T. brucei PFK, ADP-Glo luminescence; Potency, µM (doses to about 57.5 µM), most hits filed as inhibitors; actives 0.17% (n = 330,000); AID 485367; note: nearly all actives have a fitted effect of over 60% in size
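ADP-Glo luminescence quantified ADP after 45 min at room temperature, with 1.25 nM T. brucei PFK, 0.1 mM ATP and 0.5 mM fructose-6-phosphate in pH 8.0 TEA buffer. qHTS titrations up to 57 µM; curves classified by quality.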
Tb PGK inh: blocks T. brucei phosphoglycerate kinase | actives 0.043% (n = 380,000) | Potency, µM (top dose mostly 57.5 µM), actives largely listed as inhibitors | PGK/GAPDH coupled, Kinase-Glo luminescence, 60 min; note: nearly all actives have a fitted effect of over 60% in size
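Luminescent ATP detection (Kinase-Glo Plus) follows a 60-minute room-temperature incubation, with wells lacking PGK as controls. Buffer: 100 mM TEA (pH 7.6), 5 mM MgCl2, 0.01% Tween-20. Coupling enzyme GAPDH (100 nM final) supplies unstable 1,3-BPG in-well.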
Pin1 inh: human Pin1 inhibition; actives 0.009% (n = 390,000); Pin1 FP peptide displacement, HiFluor488, 10 min; Potency, µM (highest dose often 115 µM), actives largely listed as inhibitors; Q13526; active = well fitted inhibition curve with a large enough effect in the polarisation, with a control signal flat, not every such curve was filed as active; inconclusive = small, poorly fitted or top-dose-only effect, or effect the other way, or a change in a side signal; inactive = no such curve, though single readings can be large or run the other way; the % refers to the polarisation
Target sequence (Q13526 whole entry, looked up): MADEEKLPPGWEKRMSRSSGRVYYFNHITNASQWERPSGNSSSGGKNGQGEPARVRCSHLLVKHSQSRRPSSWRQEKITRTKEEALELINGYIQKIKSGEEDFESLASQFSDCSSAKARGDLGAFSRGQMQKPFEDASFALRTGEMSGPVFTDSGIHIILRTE
PI4K2A inh: PI4K2A (human) kinase inhibition. Q9BTU6. activity change, negative = inhibition, % at 76.9 µM. actives 0.13% (n = 420,000). purified PI4K2A, ADP-Glo luminescence, 1 h; hits give low values. AID 1346378; in the data active = activity change below about -50%; inconclusive = mostly about -30% to -49%
Target sequence (Q9BTU6 whole entry, looked up): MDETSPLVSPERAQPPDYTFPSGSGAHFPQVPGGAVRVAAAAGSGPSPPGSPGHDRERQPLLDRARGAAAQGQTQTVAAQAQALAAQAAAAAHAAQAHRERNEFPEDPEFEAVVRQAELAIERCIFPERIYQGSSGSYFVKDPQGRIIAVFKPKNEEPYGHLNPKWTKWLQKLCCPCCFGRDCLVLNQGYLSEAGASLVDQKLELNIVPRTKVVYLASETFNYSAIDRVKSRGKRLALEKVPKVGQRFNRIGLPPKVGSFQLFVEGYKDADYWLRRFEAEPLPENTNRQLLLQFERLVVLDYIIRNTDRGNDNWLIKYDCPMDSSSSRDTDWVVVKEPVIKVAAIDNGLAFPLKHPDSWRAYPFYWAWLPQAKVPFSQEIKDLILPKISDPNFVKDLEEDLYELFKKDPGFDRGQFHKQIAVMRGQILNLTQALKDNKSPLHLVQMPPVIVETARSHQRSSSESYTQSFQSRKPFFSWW
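In this quantitative HTS, ADP production by PI4K2A was quantified luminescently after 1 h at ambient temperature; 100 microM adenosine served as plate-quality control.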
PI5P4K alpha inh: inhibitors of human PI5P4K alpha | P48426 | PI5P4Kalpha enzyme, ADP-Glo luminescence, 60 min; hits give low values | actives 1.2% (n = 330,000) | max response, %; active = max response of -50% or lower; inconclusive = between -30% and -50%; inactive = -30% or higher; note: value at the top dose of about 77 µM
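Single end-point luminescence (ADP-Glo) quantified ADP from PI5P4Kalpha turnover; ATP 5 microM final, 1 h at RT, 0.1% CHAPS and 0.28 mM EGTA in HEPES pH 7.4.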
Tb PFK KinaseGlo: orthogonal confirmation of T. brucei phosphofructokinase inhibitors | shares compounds with Tb PFK inh-1 | Tb PFK enzyme, ATP depletion, Kinase-Glo Plus luminescence | Potency, µM (series often up to 57.5 µM) | actives 47% (n = 1,100) | AID 504636; calls by dose curve; note: nearly all actives have a fitted effect of over 60% in size
Tb PFK inh-2: T. brucei PFK enzyme inhibition, hit validation; Potency, µM (highest dose often 57.5 µM), hits mostly inhibitors; actives 41% (n = 1,100); shares compounds with Tb PFK inh-1; purified T. brucei PFK, ADP-Glo luminescence, 45 min; AID 504637; note: nearly all actives have a fitted effect of over 60% in size
Numbers stand for hits. Shown is part of a subset that was picked to be rich in hits. Unless noted, calls come from the whole dose curve; as a rule, active = well fitted curve in the direction sought with a large enough effect; inconclusive = small, poorly fitted or top-dose-only effect, or another doubt; inactive = no such curve, though single readings can be large; an effect the other way counts as inactive or inconclusive.

`COCc1cc(/C=N\NC(=O)Cc2ccc(Cl)cc2)ccc1OC` gave Tb PFK inh-1 21.3µM, Tb PGK inh inactive, Pin1 inh inactive, PI4K2A inh inactive, PI5P4K alpha inh inactive, Tb PFK KinaseGlo inconclusive and Tb PFK inh-2 inconclusive.
For O=C(Nc1ccc(Cl)c([N+](=O)[O-])c1)ONC1=NCCCCC1 the results were Tb PFK inh-1 inconclusive, Tb PGK inh inactive, Pin1 inh inactive, PI4K2A inh inactive, PI5P4K alpha inh inactive, Tb PFK KinaseGlo inconclusive and Tb PFK inh-2 inconclusive.
`O=c1c2ccccc2nc(/C=C/c2ccccc2F)n1-c1cccc(O)c1` gave Tb PGK inh inactive, Pin1 inh inactive and PI4K2A inh inactive.
NCc1cccnc1 was read as PI4K2A inh inactive.
For NS(=O)(=O)c1ccc(NC(=O)C2COc3ccccc3O2)cc1 (stereo unspecified) the results were Tb PFK inh-1 21.3µM, Tb PGK inh inactive, Pin1 inh inactive, PI4K2A inh inactive, PI5P4K alpha inh inactive, Tb PFK KinaseGlo 6.75µM and Tb PFK inh-2 30.1µM.
`CN(C)CCc1c[nH]c2cccc(OP(=O)(O)O)c12` gave PI4K2A inh inactive.
For O=S1(=O)N(Cc2ccccc2)CCCN1Cc1cccc(Cl)c1 the results were Tb PGK inh inactive, Pin1 inh inactive and PI4K2A inh inactive.
Screening COc1ccc(OCC(=O)OCC(=O)Nc2ccc3[nH]c(=O)[nH]c3c2)cc1 returned Tb PFK inh-1 30.1µM, Tb PGK inh inactive, Pin1 inh inactive, PI4K2A inh inactive, PI5P4K alpha inh inactive, Tb PFK KinaseGlo inconclusive and Tb PFK inh-2 inconclusive.
For Cn1c(=O)n(C)c2cc(CNCCc3ccccc3)ccc21 the results were Tb PGK inh inactive, Pin1 inh inactive and PI4K2A inh inactive.
Screening Nc1ccc2ccccc2c1 returned Tb PGK inh inactive, Pin1 inh inactive, PI4K2A inh inactive and PI5P4K alpha inh inactive.
O=C(Nc1ccc(Cl)cc1)N1CC1 was read as Tb PGK inh inactive, Pin1 inh inactive, PI4K2A inh inactive and PI5P4K alpha inh inactive.
`O=C(O)COc1ccc(/C=N/NC(=O)c2ccc(-c3csc(Nc4ccc(Cl)cc4)n3)cc2)cc1` gave Tb PFK inh-1 inconclusive, Tb PGK inh inconclusive, PI4K2A inh inactive, PI5P4K alpha inh -69.2, Tb PFK KinaseGlo 1.69µM and Tb PFK inh-2 2.39µM.
Cn1c(N)c(C(=O)COC(=O)Cc2ccc(Cl)c(Cl)c2)c(=O)n(C)c1=O was read as Tb PFK inh-1 9.53µM, Tb PGK inh inactive, Pin1 inh inactive, PI4K2A inh inactive, PI5P4K alpha inh inactive, Tb PFK KinaseGlo 6.75µM and Tb PFK inh-2 12µM.
`O=C(/C=C/c1ccc(OCCCF)cc1)NCc1cccc(Cl)c1` gave Tb PFK inh-1 inconclusive, Tb PGK inh inactive, Pin1 inh inactive, PI4K2A inh inactive, PI5P4K alpha inh inactive, Tb PFK KinaseGlo inconclusive and Tb PFK inh-2 inconclusive.
`O=C(CSC1=NS(=O)(=O)c2cc(Cl)ccc2N1)Nc1cccc(F)c1` gave Tb PFK inh-1 inconclusive, Tb PGK inh inactive, Pin1 inh inactive, PI4K2A inh inactive, PI5P4K alpha inh inactive, Tb PFK KinaseGlo 23.9µM and Tb PFK inh-2 inconclusive.
Screening Cc1ccc(N2C(=O)NC(=O)/C(=C/c3ccc(-c4ccc(C(=O)O)c(Cl)c4)o3)C2=O)cc1 returned Tb PFK inh-1 inactive, Tb PGK inh inactive, Pin1 inh inconclusive, PI4K2A inh inactive and PI5P4K alpha inh inconclusive.
Screening CC1COC2(c3ccccc3Cl)c3cc(Cl)ccc3NC(=O)CN12 (stereo unspecified) returned PI4K2A inh inactive.
O=C(Nc1ccc2c(c1)OCO2)c1cccn(Cc2ccccc2)c1=O was read as Tb PGK inh inactive, Pin1 inh inactive and PI4K2A inh inactive.
For CC(C)CC(=O)N[C@H](C(=O)N[C@H](C(=O)N[C@@H](CC(C)C)[C@@H](O)CC(=O)N[C@@H](C)C(=O)N[C@@H](CC(C)C)[C@@H](O)CC(=O)O)C(C)C)C(C)C the results were Tb PFK inh-1 inconclusive, Tb PGK inh inactive, PI4K2A inh inactive and PI5P4K alpha inh inactive.
For Cc1cccc(CN2C(=O)CN=C(c3ccccc3)c3cc(Cl)ccc32)c1 the results were Tb PGK inh inactive, Pin1 inh inactive and PI4K2A inh inactive.
For CCC(=O)Nc1ccc(F)c(Cl)c1 the results were Tb PFK inh-1 30.1µM, Tb PGK inh inactive, Pin1 inh inactive, PI4K2A inh inactive, PI5P4K alpha inh inactive, Tb PFK KinaseGlo inconclusive and Tb PFK inh-2 inconclusive.
Screening CN1CCN(C(=S)C(=O)Nc2ccc(Br)cc2)CC1 returned Tb PFK inh-1 12µM, Tb PGK inh inactive, Pin1 inh inactive, PI4K2A inh inactive, PI5P4K alpha inh -55.6, Tb PFK KinaseGlo 7.57µM and Tb PFK inh-2 12µM.
`COc1cc2c(c3oc4cccc(O)c4c(=O)c13)[C@@H]1C=CO[C@@H]1O2` gave PI4K2A inh inactive.
`Cc1ccc(C=C2C(Cl)=C(Cl)C(Cl)=C2Cl)cc1` gave Tb PFK inh-1 inconclusive, Tb PGK inh inactive, Pin1 inh inconclusive, PI4K2A inh inactive and PI5P4K alpha inh inconclusive.
`CCN1C[C@@]2(COC)C3[C@@H](OC)C4[C@@H]1C3([C@@H]1C[C@]3(O)[C@H](OC(=O)c5ccccc5)[C@@H]1[C@]4(OC(C)=O)[C@@H](O)[C@@H]3OC)[C@H](OC)C[C@H]2O` gave PI4K2A inh inactive.
Screening CC1CC(C)CN(S(=O)(=O)c2ccc3c(c2)oc(=O)n3CC(=O)N(C)Cc2ccccc2)C1 (stereo unspecified) returned Tb PFK inh-1 inactive, Tb PGK inh inactive, Pin1 inh inactive, PI4K2A inh inactive and PI5P4K alpha inh inactive.
O=c1cc(/N=C/c2coc3c(ccc4ccccc43)c2=O)[nH]c(=S)[nH]1 was read as Tb PFK inh-1 inconclusive, Tb PGK inh inactive, Pin1 inh inactive, PI4K2A inh inactive, PI5P4K alpha inh -74.8, Tb PFK KinaseGlo inactive and Tb PFK inh-2 inconclusive.
Screening COc1ccc(NC(=O)Cc2ccc(Cl)c(Cl)c2)cn1 returned Tb PFK inh-1 12µM, Tb PGK inh inactive, Pin1 inh inactive, PI4K2A inh inactive, PI5P4K alpha inh inactive, Tb PFK KinaseGlo 6.01µM and Tb PFK inh-2 13.5µM.
NC(N)=NS(=O)(=O)c1ccc(NC(=S)NC(=O)Cc2ccc(Cl)cc2)cc1 was read as Tb PFK inh-1 inconclusive, Tb PGK inh inactive, Pin1 inh inactive, PI4K2A inh inactive, PI5P4K alpha inh inactive, Tb PFK KinaseGlo 26.9µM and Tb PFK inh-2 30.1µM.
For O=C(CCN1CCN(Cc2ccccc2)CC1)NNC(=O)Cc1ccc(Cl)c(Cl)c1 the results were Tb PFK inh-1 16.9µM, Tb PGK inh inactive, Pin1 inh inactive, PI4K2A inh inactive, PI5P4K alpha inh inactive, Tb PFK KinaseGlo 8.49µM and Tb PFK inh-2 10.7µM.
